Data on 5 molecules can be found in PubChem BioAssay (NCATS).

Records with an inconclusive call do not appear. Activity calls are given as the source filed them. The call rests on the fitted dose curve; in most records, active means well fitted curve in the direction sought with a large enough effect; inconclusive means small, poorly fitted or top-dose-only effect, or another doubt; inactive means no such curve, though single readings can be large; an effect the other way counts as inactive or inconclusive. Non-standard residues stand in square brackets, D forms with d. Residues, ends and D or L forms follow the SMILES beside them. *: point of attachment. Nva = CCC[C@H](N)C(=O)O; Cbz = O=C(OCc1ccccc1)*

Experiment [1] in a line: Quantitative High-Throughput drug screen in 47 multiple myeloma cell lines against the NCATS MIPE library collection: Karpas620_DSMZ cell viability assay (AID 1918959). Further: nearly all actives have a fitted effect of over 30% in size. The method in brief:
(§1)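 Luminescent ATP measurement with CellTiter-Glo gives viability, scaled between DMSO-only wells (100%) and media-only wells (0%). Cells, 500 per well, faced library compounds for 48 hours at 37C.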

Experiment [2] can be described thus: Quantitative High-Throughput drug screen in 47 multiple myeloma cell lines against the NCATS MIPE library collection: KMM1_JCRB cell viability assay (AID 1918960). Further: nearly all actives have a fitted effect of over 30% in size. In outline:
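Myeloma cells at 500 per well in 1536-well format treated with MIPE 4.0 library by pin transfer for 48 h at 37C, 5% CO2. Viability from ATP luminescence (CellTiter-Glo), normalized to DMSO (100%) and media-only (0%) wells.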

A short description of experiment [3]: Quantitative High-Throughput drug screen in 47 multiple myeloma cell lines against the NCATS MIPE library collection: Karpas417_ECACC cell viability assay (AID 1918961). The conditions noted are these: Karpas417 myeloma viability, CellTiter-Glo ATP luminescence, 48 h; viability (% of DMSO): at 45.8 µM (top of the series). In outline:
(§2)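 Steps: seed 500 cells per well; pin-transfer MIPE 4.0 library; incubate 48 h at 37C, 5% CO2, humidified; add CellTiter-Glo, 5 min room temperature; read luminescence.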

A short description of experiment [4]: Quantitative High-Throughput drug screen in 47 multiple myeloma cell lines against the NCATS MIPE library collection: JIM3_ECACC cell viability assay (AID 1918963; further: nearly all actives have a fitted effect of over 35% in size). In outline: as §1
Experiment [5] is described as follows: Quantitative High-Throughput drug screen in 47 multiple myeloma cell lines against the NCATS MIPE library collection: Karpas25_ECACC cell viability assay (AID 1918968; further: nearly all actives have a fitted effect of over 35% in size). In outline: (§3)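 CellTiter-Glo luminescence (ATP) after 48 h compound exposure, 37C/5% CO2; 500 cells/well; MIPE 4.0 approved/investigational drugs pinned in; DMSO = 100%, media only = 0% viability.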

Experiment [6] is described as follows: Quantitative High-Throughput drug screen in 47 multiple myeloma cell lines against the NCATS MIPE library collection: KMS12PE_JCRB cell viability assay (AID 1918972). Further: nearly all actives have a fitted effect of over 30% in size. In outline: as §2
Experiment [7] in a line: Quantitative High-Throughput drug screen in 47 multiple myeloma cell lines against the NCATS MIPE library collection: KMS20_JCRB cell viability assay (AID 1918973). Further: nearly all actives have a fitted effect of over 45% in size. The method in brief: as §3
Experiment [8] is described as follows: Quantitative High-Throughput drug screen in 47 multiple myeloma cell lines against the NCATS MIPE library collection: KMS21BM_JCRB cell viability assay (AID 1918974). The conditions noted are these: ATP luminescence, 48 h; viability: at 45.8 µM (top of the series). The method in brief: as §3
Experiment [9] can be described thus: Quantitative High-Throughput drug screen in 47 multiple myeloma cell lines against the NCATS MIPE library collection: KMS26_JCRB cell viability assay (AID 1918975). Further: nearly all actives have a fitted effect of over 45% in size. The method in brief:
(§4)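 Inhibition of cell viability is measured here. Each line was plated at 500 cells per well, treated with MIPE 4.0 drugs, kept 48 hours at 37C, then assayed for ATP content by CellTiter-Glo luminescence.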

The nature of experiment [10]: Quantitative High-Throughput drug screen in 47 multiple myeloma cell lines against the NCATS MIPE library collection: MMM1_PLB cell viability assay (AID 1918976). Further: nearly all actives have a fitted effect of over 35% in size. The method in brief: (§5)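 Inhibition of viability over 48 h was scored by ATP content (CellTiter-Glo) in 500-cell wells. Zero and full viability were defined by media-only and DMSO-only wells.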
The nature of experiment [11]: Quantitative High-Throughput drug screen in 47 multiple myeloma cell lines against the NCATS MIPE library collection: MOLP8_DSMZ cell viability assay (AID 1918977). Further: nearly all actives have a fitted effect of over 45% in size. In outline: as §5
Experiment [12] can be described thus: Quantitative High-Throughput drug screen in 47 multiple myeloma cell lines against the NCATS MIPE library collection: OCIMY1_PLB cell viability assay (AID 1918979). Further: nearly all actives have a fitted effect of over 35% in size. In outline:
as §5

Experiment [13] can be described thus: Quantitative High-Throughput drug screen in 47 multiple myeloma cell lines against the NCATS MIPE library collection: JIM1_ECACC cell viability assay (AID 1918964). In outline:
as §3

Experiment [14] in a line: Quantitative High-Throughput drug screen in 47 multiple myeloma cell lines against the NCATS MIPE library collection: INA6_PLB cell viability assay (AID 1918965; further: nearly all actives have a fitted effect of over 55% in size). The method in brief: as §2
Experiment [15] in a line: Quantitative High-Throughput drug screen in 47 multiple myeloma cell lines against the NCATS MIPE library collection: H1112_PLB cell viability assay (AID 1918967; further: nearly all actives have a fitted effect of over 30% in size). In outline:
as §3

Experiment [16] in a line: Quantitative High-Throughput drug screen in 47 multiple myeloma cell lines against the NCATS MIPE library collection: KMS27_JCRB cell viability assay (AID 1918970). Further: nearly all actives have a fitted effect of over 30% in size. Conditions: KMS27 myeloma cells, CellTiter-Glo ATP viability, 48 h; viability (% of DMSO): at 45.8 µM (top of the series). In outline: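 Each line is seeded at 500 cells per well and treated with library compounds for 48 hours under 37 °C, 5% CO2. CellTiter-Glo is then added for 5 min at room temperature before median relative luminescence is recorded.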
(In general: Cellular ATP, detected with luciferase, serves as a proxy for viable cell number.)

A short description of experiment [17]: Quantitative High-Throughput drug screen in 47 multiple myeloma cell lines against the NCATS MIPE library collection: KMS12BM_JCRB cell viability assay (AID 1918971). Further: nearly all actives have a fitted effect of over 35% in size. The method in brief:
as §4

A short description of experiment [18]: Quantitative High-Throughput drug screen in 47 multiple myeloma cell lines against the NCATS MIPE library collection: NCIH929_DSMZ cell viability assay (AID 1918978). Further: nearly all actives have a fitted effect of over 35% in size. In outline:
as §5

Experiment [19] is described as follows: Quantitative High-Throughput drug screen in 47 multiple myeloma cell lines against the NCATS MIPE library collection: KHM11_PLB cell viability assay (AID 1918962). Further: nearly all actives have a fitted effect of over 35% in size. In outline:
as §1

A short description of experiment [20]: Quantitative High-Throughput drug screen in 47 multiple myeloma cell lines against the NCATS MIPE library collection: JJN3_DSMZ cell viability assay (AID 1918966; further: nearly all actives have a fitted effect of over 50% in size). The method in brief: as §3
Potency means the concentration at half of the fitted maximal effect.

Take `O=c1ccn([C@@H]2O[C@H](CO)[C@H](O)[C@@H]2F)c(=O)[nH]1`: the Potency entry in [1], in experiment [2], in experiment [3], in experiment [4], in experiment [6] and in experiment [7] was “inactive” throughout. Also, the Potency result in experiment [8], in experiment [9], in experiment [11] and in experiment [12] was “inactive” each time. The Potency was 9350 nM (active) in [5] and 2640 nM (active) in experiment [10].

For `Cc1[nH]c(C=C2C(=O)Nc3ccccc32)c(C)c1CCC(=O)O`, the Potency in experiment [1] was 18700 nM (active); in experiment [2], 13200 nM (active); in experiment [3] it was 23500 nM (active); in experiment [13], 2960 nM (active); in experiment [14], 3720 nM (active); in [15], 4180 nM (active). Besides, the Potency was 10500 nM (active) in experiment [5]; 5900 nM (active) in experiment [16]; 5900 nM (active) in [17]; 9350 nM (active) in [6]; 11800 nM (active) in experiment [7]; 11800 nM (active) in experiment [8]. Moreover, in experiment [18], the Potency was 7430 nM (active).

Consider `Cc1ncc(-c2ccnc(Nc3ccc(S(C)(=O)=O)cc3)n2)n1C(C)C`, for which the Potency was 3720 nM (active) in experiment [1]; 1480 nM (active) in [2]; 1660 nM (active) in [19]; 2350 nM (active) in experiment [4]; 2350 nM (active) in experiment [13]; 1180 nM (active) in experiment [14]. For the same molecule, the Potency is 2090 nM (active) in experiment [20]; 4180 nM (active) in experiment [15]; 2640 nM (active) in experiment [16]; 4180 nM (active) in [17]; 2960 nM (active) in [6]; 2350 nM (active) in [7]. The Potency was 2640 nM (active) in [9], 4690 nM (active) in experiment [10], 1320 nM (active) in experiment [11] and 2090 nM (active) in experiment [18].

`CCC[C@@H](C=O)NC(=O)[C@H](CC(C)C)NC(=O)[C@H](CC(C)C)NC(=O)OCc1ccccc1` (Cbz-Leu-Leu-[Nva]-aldehyde): the Potency is 332 nM (active) in experiment [1]; 235 nM (active) in [2]; 469 nM (active) in experiment [19]; 935 nM (active) in experiment [4]; 372 nM (active) in experiment [13]; 235 nM (active) in experiment [14]. The Potency in [20] is 1180 nM (active); in experiment [15] it was 418 nM (active); in [5] it was 296 nM (active); in experiment [16], 332 nM (active); in experiment [17], 1050 nM (active); in [6] it was 296 nM (active). In addition, the Potency was 187 nM (active) in experiment [7]; 1320 nM (active) in experiment [9]; 3720 nM (active) in experiment [10]; 1180 nM (active) in experiment [11]; 296 nM (active) in experiment [18]; 743 nM (active) in experiment [12].

On to `CCCCCCCCCCCC(CC1OC(=O)C1CCCCCC)OC(=O)C(CC(C)C)NC=O` (stereo not drawn), for which the Potency result in experiment [1], in experiment [2], in experiment [19], in experiment [4], in experiment [13] and in [15] was “inactive” in each case. Further, the Potency entry in experiment [5], in [18] and in [12] was “inactive” each time. The Potency in experiment [14] was 332 nM (active); in [20] it was 23500 nM (active); in experiment [17] it was 20900 nM (active); in [7], 4.2 nM (active); in [10] it was 20900 nM (active).
